In PubChem BioAssay (NCATS):
“And” between values parts separate entries of the source, which are not always exact repeats. Identical values can stand only once. A number with no mark means an inactive call. Results filed as inconclusive are left out. A call without a number means that no potency is given here. The source made the active and inactive calls. Unless noted, calls follow the shape of the dose curve; as a rule, active = well fitted curve in the direction sought with a large enough effect; inconclusive = small, poorly fitted or top-dose-only effect, or another doubt; inactive = no such curve, though single readings can be large; an effect the other way counts as inactive or inconclusive.

Columns and labels:
[1] = NFAT Signaling Pathway (AID 444; active = well fitted curve in either direction with a large enough effect, not every such curve was filed as active;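 also: carbachol stimulus at about its EC50 of 1 µM final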); conditions: Jurkat NFAT-bla M1, carbachol, beta-lactamase ratio, 5 h; at 7.69 µM (top of the series) unless noted
How it was run: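 Jurkat cells carrying an NFAT-driven β-lactamase reporter and co-transfected muscarinic M1 receptor were treated with compound plus carbachol (1 uM final, an EC50 level) for 5 h at 37 °C. CCF4 loading followed for 1 h at RT; 460/530 nm ratio gave %activity.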

[2] = Stat Signaling Pathway (AID 446; active = well fitted curve in either direction with a large enough effect, not every such curve was filed as active;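 also: ME-180 cervical cancer cells given 40 pM IL-6 alongside compound; SIE-controlled beta-lactamase reporter measured as 460/530 nm FRET emission ratio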)
How it was run: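 Overnight-plated ME-180 cells bearing a STAT Inducible Element beta-lactamase reporter; 5 h co-exposure to compound and 40 pM IL-6; values normalized to 300 pM IL-6 and 125 nM JAK inhibitor controls.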

[3] = target: Glucocorticoid receptor (Homo sapiens) (UniProt P04150); assay: GR-EFC Redistribution (AID 451; calls by dose curve; also: potency is read from the fitted curve at half-maximal effect); conditions: CHO-K1 GR-EFC translocation, beta-gal luminescence, 2 h
How it was run: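 CHO-K1 cells stably expressing nuclear-localized β-gal enzyme acceptor and GR fused C-terminally to the enzyme donor fragment; ligand-driven nuclear translocation restores β-gal by complementation. Compounds titrated up to 46 uM final, 2 h at 37 °C; luminescence read.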

[4] = target: Cytochrome P450 3A4 (Homo sapiens) (UniProt P08684); assay: qHTS Assay for Activators of Cytochrome P450 3A4 (AID 885); also: nearly all actives have a fitted effect of over 65% in size
How it was run: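 Using 20nM recombinant human CYP3A4 in potassium phosphate (200mM), substrate Luciferin-PPXE at 25uM, luminescent luciferin detection followed a 60-min RT NADPH reaction; data scaled to 57 uM ketoconazole.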

[5] = target: Androgen receptor (Homo sapiens) (UniProt P10275); assay: qHTS assay for small molecule agonists of androgen receptor signaling (AID 588515; active = well fitted curve in the direction sought with a large enough effect in the signal ratio, with a control signal flat; the % refers to the signal ratio); conditions: AR-UAS-bla HEK293, beta-lactamase ratio, agonist 16 h; stronger effect = higher value
How it was run: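 Stimulation of an AR-responsive β-lactamase reporter in GripTite HEK293 cells was measured after 16 h compound exposure at 37 °C, via CCF4 fluorescence after 2 h RT. EC50 from Hill fits, normalized to R1881 at 30 nM.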

[6] = target: Androgen receptor (Homo sapiens) (UniProt P10275); assay: qHTS assay for small molecule antagonists of androgen receptor signaling (AID 588516; active = well fitted curve in the direction sought with a large enough effect in the signal ratio, with a control signal flat, not every such curve was filed as active; the % refers to the signal ratio)
How it was run: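 Antagonist-mode qHTS: inhibition of R1881 (10 nM)-driven beta-lactamase expression in GripTite HEK 293 cells is measured after 16 h; values are Hill-derived IC50s normalized between R1881 and DMSO wells.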

[7] = Cell Viability - N2a (AID 540); conditions: N2a mouse neuroblastoma cell viability; activity change, negative = cytotoxicity: at 92.2 µM (top of the series); also: nearly all actives have a fitted effect of over 45% in size
How it was run: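 CellTiter-Glo ATP luminescence, read 20 min after reagent at room temperature, reported viability following 40 h compound treatment at 37 °C. N2a mouse neuroblastoma cells seeded 1500/well; Hill equation gave AC50.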

[8] = Cell Viability - LYMP1-002 - Assay at 40 hr (AID 994); also: nearly all actives have a fitted effect of over 60% in size
How it was run: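 Cytotoxicity was read as loss of cellular ATP (CellTiter-Glo luminescence) after 40 hr compound exposure at 37 C of 2500 LYMP1-002 lymphoblastoid cells per well. Concentration-response data were fitted with the standard Hill equation to give AC50.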

[9] = target: Glucocorticoid receptor (Homo sapiens) (UniProt P04150); assay: qHTS assay for small molecule agonists of glucocorticoid receptor signaling (AID 588532; active = well fitted curve in the direction sought with a large enough effect in the signal ratio, with a control signal flat; the % refers to the signal ratio); conditions: HeLa MMTV-bla, beta-lactamase ratio, agonist, 18 h; stronger effect = higher value; percent of dexamethasone control, DMSO zero
How it was run: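 Titration series, up to 92 uM, applied to GRE-bla HeLa cells for 18 h at 37 C. Detection by CCF4 FRET substrate after 2 h at RT.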

[10] = target: Luciferin 4-monooxygenase (Photinus pyralis) (UniProt P08659); assay: Biochemical firefly luciferase enzyme assay for NPC (AID 624030);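 also: purified P. pyralis luciferase at 10 nM with luciferin and ATP substrate; nearly all actives have a fitted effect of over 70% in size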
How it was run: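 Counter-screen for direct inhibition of the luciferase enzyme by approved-drug library compounds, run at 10 nM enzyme in 50 mM Tris acetate (final). Luminescence was read within 5 min of enzyme-buffer addition and normalized to PTC124 versus DMSO (0%).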

[11] = qHTS profiling for inhibitors of Plasmodium falciparum proliferation (AID 504749); also: potency is read from the fitted curve at half-maximal effect; as to all read-outs here: nearly all actives have a fitted effect of over 60% in size; conditions: P. falciparum in erythrocytes, SYBR Green DNA, 72 h; for activity, negative = inhibition: at 28.7 µM (top of the series)
How it was run: (§1)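 Quantitative HTS: compounds pinned into medium, infected erythrocytes added (0.3% parasitemia, 2.5% hematocrit), 72 h culture at 37 C under 5% CO2. Saponin/Triton lysis with SYBR Green I, overnight RT, then fluorescence read.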

AA1029 = assay: as above; conditions: P. falciparum in erythrocytes, SYBR Green DNA, 72 h; series mostly up to 28.7 µM
How it was run: as §1

ATS189 = assay: as above; conditions: P. falciparum in erythrocytes, SYBR Green DNA, 72 h; series mostly up to 28.7 µM
How it was run: as §1

ATS95 = assay: as above; conditions: P. falciparum in erythrocytes, SYBR Green DNA, 72 h; series mostly up to 28.7 µM
How it was run: as §1

CP238 = assay: as above; conditions: P. falciparum in erythrocytes, SYBR Green DNA, 72 h; series mostly up to 28.7 µM
How it was run: as §1

CP262 = assay: as above; conditions: P. falciparum in erythrocytes, SYBR Green DNA, 72 h; series mostly up to 28.7 µM
How it was run: as §1

CP265 = assay: as above; conditions: P. falciparum in erythrocytes, SYBR Green DNA, 72 h; series mostly up to 28.7 µM
How it was run: as §1

CP286 = assay: as above; conditions: P. falciparum in erythrocytes, SYBR Green DNA, 72 h; series mostly up to 28.7 µM
How it was run: as §1

PC15 = assay: as above; conditions: P. falciparum in erythrocytes, SYBR Green DNA, 72 h; series mostly up to 28.7 µM
How it was run: as §1

W2 = assay: as above; conditions: P. falciparum in erythrocytes, SYBR Green DNA, 72 h; series mostly up to 28.7 µM
How it was run: as §1

Chain of Cytochrome P450 3A4 (Homo sapiens) (P08684 whole entry, looked up): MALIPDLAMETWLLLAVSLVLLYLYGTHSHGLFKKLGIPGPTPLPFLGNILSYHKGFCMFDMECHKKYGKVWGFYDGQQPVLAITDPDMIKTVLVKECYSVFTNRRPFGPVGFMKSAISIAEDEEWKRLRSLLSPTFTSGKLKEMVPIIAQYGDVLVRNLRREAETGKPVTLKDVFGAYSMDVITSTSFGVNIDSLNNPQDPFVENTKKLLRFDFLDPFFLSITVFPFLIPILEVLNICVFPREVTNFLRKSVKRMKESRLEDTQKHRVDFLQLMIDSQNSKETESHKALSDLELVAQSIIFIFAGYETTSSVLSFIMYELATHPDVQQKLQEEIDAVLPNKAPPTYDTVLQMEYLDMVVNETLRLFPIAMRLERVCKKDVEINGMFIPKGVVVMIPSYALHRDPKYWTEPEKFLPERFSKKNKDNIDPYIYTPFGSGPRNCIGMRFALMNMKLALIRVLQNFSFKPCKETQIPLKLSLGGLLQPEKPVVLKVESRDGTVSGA
Chain of Luciferin 4-monooxygenase (Photinus pyralis) (P08659 whole entry, looked up): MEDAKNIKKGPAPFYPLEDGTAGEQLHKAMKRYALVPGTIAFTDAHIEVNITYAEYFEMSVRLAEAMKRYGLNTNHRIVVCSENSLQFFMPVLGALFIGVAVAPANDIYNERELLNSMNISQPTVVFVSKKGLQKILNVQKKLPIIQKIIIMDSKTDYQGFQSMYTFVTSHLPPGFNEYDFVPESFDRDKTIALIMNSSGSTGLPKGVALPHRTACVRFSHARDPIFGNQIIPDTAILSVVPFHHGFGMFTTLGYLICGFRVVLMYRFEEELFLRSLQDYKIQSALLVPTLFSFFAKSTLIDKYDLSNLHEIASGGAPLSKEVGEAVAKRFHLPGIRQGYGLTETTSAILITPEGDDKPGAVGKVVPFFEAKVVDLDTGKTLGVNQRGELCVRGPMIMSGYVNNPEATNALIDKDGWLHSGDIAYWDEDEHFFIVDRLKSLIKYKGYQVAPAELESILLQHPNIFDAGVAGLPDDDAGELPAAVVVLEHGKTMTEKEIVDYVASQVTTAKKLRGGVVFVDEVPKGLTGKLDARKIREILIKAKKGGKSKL
Chain of Androgen receptor (Homo sapiens) (P10275 whole entry, looked up): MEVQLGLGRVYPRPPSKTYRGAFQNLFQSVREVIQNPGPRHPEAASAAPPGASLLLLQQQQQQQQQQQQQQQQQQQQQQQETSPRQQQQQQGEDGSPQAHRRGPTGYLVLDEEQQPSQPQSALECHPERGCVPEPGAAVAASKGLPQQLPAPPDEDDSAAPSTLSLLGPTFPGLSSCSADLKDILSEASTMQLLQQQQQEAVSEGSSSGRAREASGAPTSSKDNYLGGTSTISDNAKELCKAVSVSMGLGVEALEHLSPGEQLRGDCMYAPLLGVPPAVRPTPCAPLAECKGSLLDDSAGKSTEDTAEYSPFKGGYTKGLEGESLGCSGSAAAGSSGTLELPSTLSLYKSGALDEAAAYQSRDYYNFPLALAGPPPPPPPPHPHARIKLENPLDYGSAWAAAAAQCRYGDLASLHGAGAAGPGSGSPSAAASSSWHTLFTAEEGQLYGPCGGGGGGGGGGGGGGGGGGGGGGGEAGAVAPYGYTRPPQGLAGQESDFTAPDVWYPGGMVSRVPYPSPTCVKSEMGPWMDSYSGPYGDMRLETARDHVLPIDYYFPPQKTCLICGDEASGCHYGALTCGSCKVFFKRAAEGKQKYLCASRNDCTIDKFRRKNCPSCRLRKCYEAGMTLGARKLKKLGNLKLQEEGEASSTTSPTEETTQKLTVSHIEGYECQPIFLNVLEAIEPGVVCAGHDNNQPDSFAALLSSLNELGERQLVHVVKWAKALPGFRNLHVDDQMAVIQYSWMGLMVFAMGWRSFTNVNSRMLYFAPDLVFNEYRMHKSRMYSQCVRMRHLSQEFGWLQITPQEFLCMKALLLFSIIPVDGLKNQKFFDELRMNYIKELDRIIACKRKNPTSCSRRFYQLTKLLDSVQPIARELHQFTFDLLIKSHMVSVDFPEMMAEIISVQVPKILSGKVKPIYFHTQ
Chain of Glucocorticoid receptor (Homo sapiens) (P04150 whole entry, looked up, the tested form may be a part): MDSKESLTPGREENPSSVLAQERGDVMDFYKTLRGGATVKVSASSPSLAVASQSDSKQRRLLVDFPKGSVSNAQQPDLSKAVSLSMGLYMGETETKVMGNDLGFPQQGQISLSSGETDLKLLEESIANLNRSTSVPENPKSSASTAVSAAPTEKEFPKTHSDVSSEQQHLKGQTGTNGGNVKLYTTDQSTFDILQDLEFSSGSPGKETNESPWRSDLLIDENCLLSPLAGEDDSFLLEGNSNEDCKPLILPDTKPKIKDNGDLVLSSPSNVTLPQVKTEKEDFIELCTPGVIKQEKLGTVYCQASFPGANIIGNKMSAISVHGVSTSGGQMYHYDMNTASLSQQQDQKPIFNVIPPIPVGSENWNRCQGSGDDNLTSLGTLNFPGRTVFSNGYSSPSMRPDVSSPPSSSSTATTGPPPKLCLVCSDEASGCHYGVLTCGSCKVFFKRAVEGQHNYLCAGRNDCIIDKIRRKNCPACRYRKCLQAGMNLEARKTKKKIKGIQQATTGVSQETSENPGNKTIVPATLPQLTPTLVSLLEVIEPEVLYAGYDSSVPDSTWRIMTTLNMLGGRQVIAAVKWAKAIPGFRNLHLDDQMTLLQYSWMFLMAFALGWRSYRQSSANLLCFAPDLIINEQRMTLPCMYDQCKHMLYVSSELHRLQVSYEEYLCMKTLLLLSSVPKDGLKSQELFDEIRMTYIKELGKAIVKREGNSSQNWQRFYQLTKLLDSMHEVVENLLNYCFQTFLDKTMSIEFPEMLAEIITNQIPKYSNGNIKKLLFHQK

COc1cccc(Cn2c(=O)cnc3cnc(N(C)C)nc32)c1
activity change, negative = inhibition [1]: -0.24%
outcome [2]: inactive
Potency [3]: > 46 µM
outcome [4]: inactive

CCO
activation [5]: 30.9%
outcome [6]: inactive

CCCCOCCO
activity change, negative = cytotoxicity [7]: 6.13% and -1.59%

O=C(O)c1ccc(O)cc1O
activity change, negative = cytotoxicity [7]: 7.6% and 11%

CNc1ncncc1-c1ccccc1CN(C)C
activity change, negative = inhibition [1]: -28.4%
outcome [2]: inactive
Potency [3]: > 46 µM

c1ccccc1
Potency [8]: inactive
activation [9]: -2.25% [middle of 4 runs]

Cc1c(N=C=O)cccc1N=C=O
activity change, negative = cytotoxicity [7]: -2.52%
activation [5]: -8.11% and -0.971%
outcome [6]: inactive

C1OCOCO1
Potency [10]: inactive
activity, negative = inhibition ([11]; parasite line A): -0.0178%
activity, negative = inhibition ([11]; parasite line B): 3.44%
Potency (AA1029): inactive
Potency (ATS189): inactive
Potency (ATS95): inactive
Potency (CP238): inactive
Potency (CP262): inactive
Potency (CP265): inactive
Potency (CP286): inactive
Potency (PC15): inactive
Potency (W2): inactive

O=C1CCc2ccccc2O1
activity change, negative = cytotoxicity [7]: 7.64%
Potency [8]: inactive

O=C(Nc1ccccc1)c1ccccc1O
outcome [6]: inactive
activation [9]: 2.18%

c1ccc(Nc2nc(-c3ccoc3)nc3ccccc23)cc1
activity change, negative = inhibition [1]: 2.6%
outcome [2]: inactive
Potency [3]: > 46 µM
outcome [4]: inactive

Cc1ccccc1-c1ccc2ncnc(NCCN3CCOCC3)c2c1
activity change, negative = inhibition [1]: -0.729%
outcome [2]: inactive
Potency [3]: > 46 µM

COC(=O)c1ccc(C)cc1
activity change, negative = cytotoxicity [7]: -14.4%
activation [9]: -15.8%

O=c1cnc2cnc(N3CCOCC3)nc2n1Cc1cccs1
activity change, negative = inhibition [1]: -0.57%
outcome [2]: inactive
Potency [3]: > 46 µM
outcome [4]: inactive

C/C=C\c1ccc(OC)cc1
Potency [10]: inactive
activity, negative = inhibition ([11]; parasite line A): -0.333%
activity, negative = inhibition ([11]; parasite line B): -2.16%
Potency (AA1029): inactive
Potency (ATS189): inactive
Potency (ATS95): inactive
Potency (CP238): inactive
Potency (CP262): inactive
Potency (CP265): inactive
Potency (CP286): inactive
Potency (PC15): inactive
Potency (W2): inactive

CC(C)(CO)C(O)C(=O)NCCCC(=O)O (centres undefined)
Potency [10]: inactive
Potency ([11]; parasite line A): 0.0141 µM (active)
Potency (AA1029): inactive
Potency (ATS189): 2.82 µM (active)
Potency (ATS95): inactive
Potency (CP238): 17.8 µM (active)
Potency (CP262): inactive
Potency (CP265): 0.0141 µM (active)
Potency (CP286): 10 µM (active)
Potency (PC15): inactive

Cc1ccc([N+](=O)[O-])c(C)c1
Potency [8]: inactive
activation [9]: -4.65% and 0.746%

CC1=CC(C)(C)Nc2ccccc21
activity change, negative = cytotoxicity [7]: -24% and 1.94%
outcome [4]: inactive

NC1=NC(S)C2N=CN=C2N1 (centres undefined)
activity, negative = inhibition ([11]; parasite line A): 3.76%
activity, negative = inhibition ([11]; parasite line B): -5.29%
Potency (AA1029): inactive
Potency (ATS189): inactive
Potency (ATS95): inactive
Potency (CP238): inactive
Potency (CP262): inactive
Potency (CP265): inactive
Potency (CP286): inactive
Potency (PC15): inactive
Potency (W2): inactive

c1ccc2c(c1)[nH]c1ccccc12
activity change, negative = cytotoxicity [7]: -16.4%
Potency [8]: inactive
outcome [6]: inactive
activation [9]: -0.462% and 14.4%

CCC(O)OC(O)CC (centres undefined)
activity change, negative = cytotoxicity [7]: 5.7% and 11.3%
activation [9]: 1.96% and -2.19% and -0.591%

CCCN(CCC)C(=O)SCC
activity change, negative = cytotoxicity [7]: -0.642%
Potency [8]: inactive
activation [5]: 12.4% and -3.98%
outcome [6]: inactive

Cc1ccc([N+](=O)[O-])cc1N
activity change, negative = cytotoxicity [7]: -2.12%

CN(C)C(=O)c1ccc(-c2ccc3ncnc(Nc4ccc(F)cc4)c3c2)cc1
activity change, negative = inhibition [1]: 24.8%
outcome [2]: inactive
Potency [3]: > 46 µM
outcome [4]: inactive

ClCCCl
Potency [8]: inactive
activation [9]: -0.189% and 0.123% and 2.5%

COC(=O)CCCCC(=O)OC
activation [9]: 7.61% and 12.5%

OCCNCCO
activity change, negative = cytotoxicity [7]: 6.19%

CC(C)=CCCC(C)CCO (centres undefined)
activation [5]: 11% and 2.32%
outcome [6]: inactive
activation [9]: 0.913% and 4.62%
